# PubChem BioAssay (Tox21)
# Records with an inconclusive call do not appear. Unmarked numbers belong to inactive results. Calls follow the shape of the dose curve; as a rule, active = well fitted activation curve with a large enough effect in the signal ratio in the repeat runs (not every such curve was filed as active); inconclusive = weak or mixed curves; inactive = flat fitted curve, though single readings scatter; the % refers to the signal ratio.
# Assay: qHTS assay to identify small molecule agonists of the TGF-beta/Smad signaling pathway (AID 1346859)
# Conditions: SBE-bla HEK293T, TGF-beta/Smad beta-lactamase reporter, 5 h; series mostly up to 76.8 µM; activation: at the top concentration
# Source text: U.S. Tox21 Program National Center for Advancing Translational Sciences [NCATS] NIH Chemical Genomics Center [NCGC] U.S. Environmental Protection Agency [EPA] National Institutes of Environmental Health Sciences [NIEHS] National Toxicology Program [NTP] U.S. Food and Drug Administration [FDA] Tox21 Assay Overview: Transforming growth factor beta (TGF-beta) superfamily consists of a large number of structurally related dimeric proteins that act as hormones or local mediators in regulating a wide range of biological functions. This superfamily includes TGF-betas themselves, the bone morphogenetic proteins (BMPs) and the activins. These ligands induce oligomerization of serine/threonine receptor kinases and phosphorylate the cytoplasmic signaling molecules of Smad protein family. CellSensor SBE-bla HEK 293T cell line (Life Technologies, Carlsbad, CA), responsive to TGF-beta was used to screen Tox21 10K compound library for identification of agonists/antagonists of the Smad signaling pathway. This cell line contains a beta-lactamase reporter gene under control of the Smad binding element (SBE) stably integrated into HEK 293T cells.
# Tox21 Assay Protocol Summary: SBE-bla HEK 293T cells were dispensed at 4,000/well in 6 uL of assay medium into black wall/clear-bottom 1536-well plates using a Multidrop Combi (ThermoFisher Scientific, Waltham, MA) dispenser. After the assay plates were incubated at 37 C and 5% CO2 for an overnight, 23 nL of compounds dissolved in DMSO, positive controls or DMSO only was transferred to the assay plate by a Pintool station (Kalypsys, San Diego, CA). The assay plates were incubated at 37 C and 5% CO2 for 5 hr. One uL of LiveBLAzer B/G FRET substrate (Life Technologies) was added using a Flying Reagent Dispenser (Aurora Discovery, San Diego, CA) and the plates were incubated at room temperature for 2 hr. Fluorescence intensity (405 nm excitation, 460 nm and 530 nm emissions) was measured using an Envision plate reader (PerkinElmer, Shelton, CT).
# % is scaled to controls: 0 for no effect and ±100 for the full control effect.
row,SMILES,activation
1,CCOC(=O)N1CCC(Nc2ccc(Cl)cc2N)CC1,-6.82% [at 35.3 µM]
2,CCc1ccc(C)cc1,-0.567%
3,NC(=O)CCCCC(N)=O,2.19%
4,Cc1cc(CCCOc2c(C)cc(-c3noc(C(F)(F)F)n3)cc2C)on1,-2.27% [at 35.3 µM]
5,O=S(=O)(O)CO,1.76%
6,CS(=O)(=O)c1ccc([C@@H](C[C@H]2CCC(=O)C2)C(=O)Nc2cnccn2)cc1Cl,-3.45%
7,Nc1ccc(NC(=O)c2ccc(N)cc2)cc1,-8.38%
8,Cc1c[nH]c2ccccc12,6.04% [at 35.3 µM]
9,CCCCCCCCCCCCCOS(=O)(=O)O,6.73%
10,O=C(NS(=O)(=O)/C=C/c1ccccc1)c1ccc(F)cc1Cl,-6.02%
11,CCN(Cc1cccc(S(=O)(=O)O)c1)c1ccc(C(=C2C=CC(=[N+](CC)Cc3cccc(S(=O)(=O)O)c3)C=C2)c2ccccc2S(=O)(=O)[O-])cc1,-0.263% [at 35.3 µM]
12,CC(O)Cn1cnc2c1c(=O)n(C)c(=O)n2C (stereo not given),2.4% [at 35.3 µM]
13,CCN(Cc1cccc(S(=O)(=O)O)c1)c1ccc(C(=C2C=CC(=[N+](CC)Cc3cccc(S(=O)(=O)O)c3)C=C2)c2ccc(O)cc2S(=O)(=O)[O-])cc1,0.323% [at 35.3 µM]
14,O=[N+]([O-])c1ccc2ncccc2c1,0.175%
15,CCOC(=O)Oc1ccc(CCNC(=O)[C@H](CCSC)NC(C)=O)cc1OC(=O)OCC,3.92% [at 35.3 µM]
16,COC(OC)OC,-0.585%
17,Cc1ccc(N(CC2=NCCN2)c2cccc(O)c2)cc1,0.397% [at 35.3 µM]
18,C/C(C=O)=C\c1ccccc1,0.66%
19,COC(=O)CC(C(C)=O)C(=O)OC (stereo not given),-1.24%
20,CC(C)CC(O)CC(C)C,-4.34%

row,SMILES,activation
1,CC(C)(C)NCC(O)COc1cccc2c1C[C@H](O)[C@H](O)C2 (stereo not given in full),2.49% [at 35.3 µM]
2,CC(C)(O)CCc1ccccc1,0.807%
3,CN1C(CSCC(F)(F)F)Nc2cc(Cl)c(S(N)(=O)=O)cc2S1(=O)=O (stereo not given),-0.109% [at 35.3 µM]
4,C=CCOC(=O)COCCC(C)C,-3.53%
5,c1ccc(CCCc2ccncc2)cc1,3.08%
6,CSCC[C@H](NC(=O)[C@H](Cc1c[nH]c2ccccc12)NC(=O)CCNC(=O)OC(C)(C)C)C(=O)N[C@@H](CC(=O)O)C(=O)N[C@@H](Cc1ccccc1)C(N)=O,-2.16% [at 35.3 µM]
7,CCCCCc1ccco1,-0.284% [at 35.3 µM]
8,COC(=O)Nc1nc2ccc(C(=O)C3CC3)cc2[nH]1,-2.26% [at 35.3 µM]
9,COc1ccc2nc(S(=O)Cc3ncc(C)c(OC)c3C)[nH]c2c1 (stereo not given),1.23% [at 35.3 µM]
10,O=C1[C@@H]2[C@H]3CC[C@H](C3)[C@@H]2C(=O)N1CCCCN1CCN(c2ncccn2)CC1,0.374% [at 35.3 µM]
11,COc1ccc(/C=C/C(=O)c2ccc(OC)cc2OC)cc1,0.125% [at 35.3 µM]
12,C=C(C)c1ccccc1,0.0761%
13,O=S(=O)(Cl)c1c(Cl)cccc1Cl,1.18%
14,Cc1ccc(S(=O)(=O)NC(=O)NC2CCCCC2)cc1,-1.14% [at 35.3 µM]
15,O=C(c1ccccc1)c1ccc(O)cc1,-7.88%
16,CCN(CC)CCOc1ccccc1C(=O)CCc1ccccc1,-4.57% [at 35.3 µM]
17,O=C(O)CCC(=O)OC[C@@H](NC(=O)C(Cl)Cl)[C@H](O)c1ccc([N+](=O)[O-])cc1,3.13% [at 35.3 µM]
18,O=C1NC(=O)c2cccc3cccc1c23,-0.682%
19,O=C(O)CN1C(=O)c2cccc3cccc(c23)C1=O,1.54% [at 35.3 µM]
20,Cc1cccc2sc(N)nc12,-0.165%
